Source: PubChem BioAssay
Shown is part of a subset that was picked to be rich in hits.
TDP1 cell noCPT: qHTS for Inhibitors of human tyrosyl-DNA phosphodiesterase 1 (TDP1): qHTS in cells in absence of CPT; DT40 Tdp1-/- hTDP1 cells, no CPT, ATP luminescence, 48 h; Potency, µM (highest dose often 46.2 µM), for inactives: top-dose activity change, negative = growth inhibition, actives largely listed as inhibitors; 15% of 420,000 active; AID 686978, 2013; further: potency means the concentration at half of the fitted maximal effect; nearly all actives have a fitted effect of over 55% in size
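Cells were dispensed at 400 per well, compounds added by pin tool, plates incubated ≥48 hr at 37 °C, then CellTiter-Glo added for 30 min at room temperature before luminescence reading. Line: DT40 Tdp1-/- complemented with hTDP1; camptothecin omitted.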
12-LOX inh: ALOX12 (human) lipoxygenase inhibition; 1.1% of 580,000 active; P18054; Potency, µM (titrated, usually from 108 µM), without a hit: at the top dose activity change, negative = inhibition, usual class: inhibitors; purified 12hLO, xylenol orange hydroperoxide absorbance; further: potency means the concentration at half of the fitted maximal effect
Target sequence (P18054 whole entry, looked up): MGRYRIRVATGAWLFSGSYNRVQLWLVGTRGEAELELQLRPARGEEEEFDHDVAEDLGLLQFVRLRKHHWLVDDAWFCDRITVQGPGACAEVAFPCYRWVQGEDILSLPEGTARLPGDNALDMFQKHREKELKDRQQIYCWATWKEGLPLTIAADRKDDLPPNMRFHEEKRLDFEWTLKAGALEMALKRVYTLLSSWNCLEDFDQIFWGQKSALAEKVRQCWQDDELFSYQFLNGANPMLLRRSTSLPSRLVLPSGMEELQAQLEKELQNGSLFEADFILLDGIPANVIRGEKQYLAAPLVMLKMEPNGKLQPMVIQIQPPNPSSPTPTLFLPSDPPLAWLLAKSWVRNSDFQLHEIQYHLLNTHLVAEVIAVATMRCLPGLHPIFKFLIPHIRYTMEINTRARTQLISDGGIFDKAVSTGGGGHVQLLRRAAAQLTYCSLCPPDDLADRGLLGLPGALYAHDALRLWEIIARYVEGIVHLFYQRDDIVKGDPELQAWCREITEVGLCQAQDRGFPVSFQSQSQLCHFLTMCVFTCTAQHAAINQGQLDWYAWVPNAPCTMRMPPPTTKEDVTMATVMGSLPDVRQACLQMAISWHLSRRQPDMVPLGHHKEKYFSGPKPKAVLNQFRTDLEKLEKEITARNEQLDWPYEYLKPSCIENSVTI
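Purified human 12hLO (150 nM final) in 25 mM Hepes, 0.01% Triton X-100, pH 7.0 was preincubated 15 min at room temperature with compound. Then 40 uM arachidonic acid was added, 30 min. Hydroperoxide was read by Fe-XO absorbance ratio 573/405 nm.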
HT1080 IDH1KD tx: toxicity to HT-1080 IDH1 knockdown cells (counter line) | HT-1080 IDH1 knockdown viability, ATP luminescence, 48 h | Potency, µM (series often up to 46.1 µM), for inactives: at the top dose activity, negative = toxicity, hits mostly cytotoxic | 2% of 360,000 active | AID 686971;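 further: potency means the concentration at half of the fitted maximal effect; 0% = DMSO wells and -100% = cell-free medium wells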
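IDH1KD HT-1080 cells, 750/well, RPMI + 5% FBS; compound pinned after 2 h settling; 48 h, 37 °C; CellTiter-Glo luminescence; % activity normalised to DMSO and no-cell wells; curves fitted, classed by r2 and efficacy.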
HT1080NT lethal: kills 2HG-producing HT-1080-NT fibrosarcoma cells; HT-1080-NT fibrosarcoma viability, CellTiter-Glo ATP luminescence, 48 h; Potency, µM (top dose mostly 46.1 µM), inactives show top-dose activity, negative = less viability, hits mostly cytotoxic; 1.6% of 360,000 active;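 further: NT is the 2HG producing partner of a matched IDH1 knockdown line; potency means the concentration at half of the fitted maximal effect; 0% = DMSO-treated cells and -100% = media-only wells without cells; nearly all actives have a fitted effect of over 55% in size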
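Compounds were tested in concentration-response format on HT-1080-NT cells for 48 hours at 37 degrees C. Cell viability came from CellTiter-Glo luminescence; curves were classified by r2, response magnitude and activity.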
DT40 TDP1 CPT: growth inhibition of DT40 Tdp1-/-;hTDP1 cells with camptothecin (screen for TDP1 inhibitors). chicken DT40 Tdp1-/-;hTDP1 cells + 20 nM CPT, ATP luminescence, 48 h. Potency, µM (titrated, usually from 46.2 µM), inactives show at the highest dose activity change, negative = growth inhibition, actives largely listed as inhibitors. 12% of 420,000 active. AID 686979; further: potency means the concentration at half of the fitted maximal effect; nearly all actives have a fitted effect of over 55% in size
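Chicken DT40 Tdp1-/- cells stably complemented with human TDP1 were seeded at 400 cells/well in medium containing 20 nM camptothecin, exposed to pin-transferred compounds, and grown at 37 °C for at least 48 hr. Viability was read as ATP luminescence.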
IL1B secr inh: inflammasome signaling inhibition, IL-1 beta readout | AID 743279 | activity change, % at 57.5 µM | THP-1 LPS/ATP IL-1B secretion, AlphaLISA, 16 h; active compounds read low | 4.7% of 360,000 active; in the data active means activity change below about -50%; inconclusive means mostly about -30% to -49%
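THP-1 cells pretreated 1 hr with compounds (up to 57.5 uM final), then stimulated with LPS (250 ng/mL final) plus ATP (1.25 mM final); secreted IL-1B measured by AlphaLISA after 16 hr, decreased signal indicating inhibition.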
An asterisk follows results filed as active; ? = inconclusive; / = no result shown; [ ] = remark or other dose. Unless noted, the call rests on the fitted dose curve; in most records, active means well fitted curve in the direction sought with a large enough effect; inconclusive means small, poorly fitted or top-dose-only effect, or another doubt; inactive means no such curve, though single readings can be large; an effect the other way counts as inactive or inconclusive. Unless noted, on the % scale 0 is the no-effect control and ±100 the full control effect.

SMILES	TDP1 cell noCPT	12-LOX inh	HT1080 IDH1KD tx	HT1080NT lethal	DT40 TDP1 CPT	IL1B secr inh
COc1ccccc1Cc1c(C(C)(C)C)nc2ccc(C)cn12	9.2µM*	?	?	?	0.65µM*	6
c1ccc(Nc2ncnc3ccc(-c4cccnc4)cc23)cc1	18µM*	-29%	/	/	?	/
O=C(CN1CCN(S(=O)(=O)c2ccc(F)cc2)CC1)Nc1cc(C(F)(F)F)ccc1Cl	?	86%	-5%	-3%	21µM*	-18
Cc1cc(NC(=O)c2cccc(S(=O)(=O)N(C)C)c2)n(-c2ccccn2)n1	23µM*	4%	-10%	0%	15µM*	-9
COC(=O)c1ccc(CSc2nc3ccccc3c(=O)n2C)o1	?	?	-1%	-17%	15µM*	?
CCc1ccc(NC2=CC(=O)C(=O)c3ccccc32)cc1	2.9µM*	?	-3%	-3%	2.3µM*	-87*
O=S(=O)(Nc1ccccc1N1CCCC1)c1ccccc1C(F)(F)F	21µM*	3%	-4%	1%	21µM*	36
CCc1ccc(C(O)c2ncc(-c3ccccc3OC)[nH]2)cc1 (stereo not drawn)	18µM*	-3%	-11%	0%	23µM*	33
CCc1ccc(OC(=O)c2ccc(OC)c(I)c2)c(Br)c1	/	16%	/	/	/	/
O=C(NCC(c1ccco1)N1CCCC1)c1cccc(S(=O)(=O)N2CCCCC2)c1 (stereo not drawn)	?	4%	-7%	-3%	?	27
COc1ccccc1-c1cc2nc(-c3ccccc3)cc(N3CCN(C(=O)c4ccoc4)CC3)n2n1	5.2µM*	?	-27%	-11%	9.2µM*	10
COc1ccc(NC(=S)Nc2ccc(F)cc2)cc1	26µM*	-4%	2%	3%	?	-13
Cc1ccc(-c2c(NC(=O)c3cccs3)n(C)c3ccccc3c2=O)cc1	/	29%	/	/	/	/
COc1ccc(NC(=O)Nc2cc(C)cc(C)c2)cn1	?	419%	0%	2%	-17%	-2
CCc1ccc(-c2cc3c(=O)[nH]nc(SCC(=O)NC4CCCCC4)n3n2)cc1	/	1%	/	/	/	/
COc1ccc(CCNC(=O)c2ccc3c(c2)N(Cc2ccc(Cl)cc2)CCS3)c(OC)c1	/	-21%	/	/	/	/
CC(C)C1=NOC2(CCN(Cc3cccc(C(F)(F)F)c3)CC2)C1	/	61%[176 µM]	/	/	/	/
O=C(c1ccc(F)cc1)N1c2ncnn2C2(CCCCC2)[C@@H]2CCCC[C@@H]21	21µM*	-23%	/	/	?	/
Cc1ccc(S(=O)(=O)N2CCC(=O)N([C@H](COCc3cccc(C)c3)C(C)C)CC2)cc1	?	-29%	7%	13%	?	0
COC(=O)c1c(C)oc2ccc(N(C(=O)Oc3ccccc3)S(=O)(=O)c3ccc(C(C)(C)C)cc3)cc12	1.5µM*	-5%	/	/	3.7µM*	/
CCOc1ccc(N(Cc2ccc(OC)cc2)C(=O)c2ccco2)cc1	?	-23%	?	?	?	?
COc1ccc(-c2cc(C(=O)Nc3cc(OC)cc(C(=O)Nc4cccc(C(F)(F)F)c4)c3)[nH]n2)cc1	2.6µM*	2%	?	?	2.3µM*	46
Cc1ccc2cc(C#N)c(N3CCN(C(=O)c4ccccc4)CC3)nc2c1	10µM*	2%	-7%	0%	21µM*	?
CC(C)NC(=O)N(C)C[C@@H]1OCc2ccccc2-c2c(n(C)c3ccccc23)C(=O)N([C@@H](C)CO)C[C@@H]1C	?	?	-1%	14%	-20%	40
COC(=O)c1c[n+]([O-])ccc1OC	-24%	/	5%	?	-13%	30
SMILES	TDP1 cell noCPT	12-LOX inh	HT1080 IDH1KD tx	HT1080NT lethal	DT40 TDP1 CPT	IL1B secr inh
C[C@H](NC(=O)c1nc[nH]c1C(=O)NCC(=O)OCc1ccccc1)c1ccccc1	18µM*	8%	-1%	0%	?	3
NC(=O)CC(NC(=O)c1ccccc1)c1ccc(N2CCCCCC2)c([N+](=O)[O-])c1 (stereo not drawn)	12µM*	-5%	-1%	-20%	?	12
COc1ccc(CCNc2ccc(C(CC(N)=O)NC(=O)Cc3cccc4ccccc34)cc2[N+](=O)[O-])cc1 (stereo not drawn)	?	0%	1%	0%	23µM*	-3
Cn1c(=O)c2c(nc(N3CCCCCC3)n2CC(O)COc2ccccc2)n(C)c1=O (stereo not drawn)	18µM*	-18%	-1%	-5%	23µM*	16
Nc1nccnc1C(=O)NCCOc1ccccc1	/	2%	/	/	/	/
O=C(Cc1cccc(NC(=O)C2CCCN(C(=O)C3CCC3)C2)c1)Nc1ccc(C(=O)N2CCOCC2)cc1 (stereo not drawn)	-17%	-3%	10%	3%	-26%	-12
CCOC(=O)CNC(=O)C(Cc1ccccc1)NC(=O)OCc1ccccc1 (stereo not drawn)	?	-5%	-1%	-2%	?	-26
CNC(=O)[C@@H]1CN(C(=O)CCc2ccccc2OC)C[C@H]1COC	/	16%	/	/	/	/
Cc1noc(C)c1COc1ccc(C(=O)Nc2ccccn2)cc1	-2%	?	-3%	-7%	?	-15
O=C(NCCCCc1ccccc1)c1cccc([N+](=O)[O-])c1	16µM*	38%	0%	19%	18µM*	-5
CN(C)C(=O)c1ccc(CNC(=O)c2nccnc2N)cc1	/	-8%	/	/	/	/
Cc1ccc(S(=O)(=O)Nc2ccccc2CNc2ccccn2)cc1	?	-17%	-1%	0%	-7%	6
COC(=O)c1ccccc1NC(=O)C1CCCN(S(C)(=O)=O)C1 (stereo not drawn)	-2%	10%	1%	-5%	-1%	20
COc1ccccc1NC(=O)Nc1nc(CC(=O)NCc2ccccn2)cs1	26µM*	14%	-7%	-11%	?	15
CCCCc1[nH]nc2c1C1(C(=O)Nc3ccccc31)C(C#N)=C(N)O2 (stereo not drawn)	/	12%	/	/	/	/
COc1ccc(NC(=O)NCCN2CCN(c3cccc(Cl)c3)CC2)cc1	?	8%	-14%	-15%	-27%	-15
Cc1c(Cl)cccc1Nc1nc(N)nc(CN2CCc3ccccc3C2)n1	-14%	-17%	-22%	-18%	-15%	?
COC(=O)c1ccccc1NC(=O)C1CCCN(S(=O)(=O)c2ccc(OC)cc2)C1 (stereo not drawn)	12µM*	-14%	1%	1%	18µM*	9
CCCn1c(=O)n(C)c(=O)c2c(SCC(=O)Nc3ccc4c(c3)OCO4)nc(C3CC3)nc21	/	-38%	/	/	/	/
CC1(C)CC[C@]2(C(=O)n3ccnc3)CC[C@]3(C)[C@H](C(=O)C=C4[C@@]5(C)C=C(C#N)C(=O)C(C)(C)[C@@H]5CC[C@]43C)[C@@H]2C1	0.65µM*	?	3.7µM*	4.1µM*	0.58µM*	-100*
COc1ccccc1NS(=O)(=O)c1cc(NC(=O)C(C)C)ccc1N1CCCCC1	?	-25%	1%	1%	?	-5
Cn1c2ccccc2c2c(C(=O)N3CCN(c4ccc(F)cc4)CC3)cn(C3CCCCC3)c(=O)c21	18µM*	?	/	/	16µM*	/
